The values that follow come from PubChem BioAssay AID1117359 (Southern Research Institute, 2015).

In all, about 1,500 compounds went through this assay and about 460 (31%) were called active. Not all results are given here. Results with a measured potency or affinity are listed apart. Unmarked numbers belong to inactive results.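 The calls were made as follows: active = viability at or below 80% at any tested concentration, marking the compound as toxic; inactive = the rest.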

For orientation: viability means a read-out of living cells in per cent, often relative to untreated cells.

A short description of the experiment: THP-1 cell cytotoxicity, dose response, cytotoxicity control for Vif-APOBEC3G degradation inhibitor project, THP-1 cells (AID 1117359). Conditions: THP-1 viability, CellTiter-Glo luminescence, 72 h; series mostly up to 40 µM; viability: at the top concentration. A general note: In ATP-based viability assays light output follows the ATP content of the culture.
`COc1ccc(CC(=O)Oc2ccc(F)c(F)c2)cc1S(=O)(=O)N1CCOCC1`: the “viability” value is 95.9%.
Next, `O=C(NCc1ccc(F)cc1)C1CCC(CNc2c(N3CCCCC3)c(=O)c2=O)CC1` (stereo not given): 94.3%.
For `Cc1ccc(C)c(OCCC(=O)Nc2ccccc2C(=O)NC2CC2)c1`, the “viability” value was 90%.
Then `CCC(CC)NC(=O)Nc1ccc(F)cc1F`, with 94.3%; and `CS(=O)(=O)N(C(=O)NC(=O)NC1CCS(=O)(=O)C1)C1CCCCC1` (stereo not given), with 83.4%; and `O=C(CNS(=O)(=O)c1ccc2ccccc2c1)Nc1ccc(F)c(F)c1F`, with 103%.
Turning to `CC(C)(C)NC(=O)CSc1nnc(-c2ccccn2)n1Cc1ccccc1`, the “viability” value was 98.6%.
Then `COc1ccc(OC)c(NC(=O)COC(=O)c2ccc(OC)c(S(=O)(=O)N3CCOCC3)c2)c1`, with 113%; and `COc1ccc(NC(=O)c2ccc(S(=O)(=O)N3CCOCC3)o2)cc1`, with 115%; and `CC(=O)Nc1ccc2c(c1)Cc1cc(N3C(=O)C=CC3=O)ccc1-2`, with 88.1%.
With `NC(=O)C1CCCN(CC(=O)Nc2ccccc2C(=O)NC2CC2)C1` (stereo not given), the “viability” value is 108%.
Then `COC(=O)Cc1cc(=O)n(-c2nc3ccccc3[nH]2)[nH]1`, with 93.6%; and `CC(=O)OCCCNc1cc(Sc2nc3ccccc3s2)c2nonc2c1[N+](=O)[O-]`, with 102%.
Next, `CCCC(NCC(=O)Nc1ccccc1C(=O)NC1CC1)c1ccccc1` (stereo not given): 83.8%; `Cc1ccc(-n2nc(C)c3c(C)c(CCC(=O)O)c(C)nc32)cc1`: 95.3%; `CCN(CC)CCCNC(=O)CSc1nc(-c2cccs2)cc(C(F)(F)F)n1`: 93.7%.
Then `COCCn1c(N)c(N(Cc2ccccc2)C(=O)C2CCCCC2)c(=O)[nH]c1=O`, with 95.3%; and `O=C(O)c1ccc(NS(=O)(=O)c2cccc(C(=O)Nc3ccc([N+](=O)[O-])cc3)c2)cc1`, with 109%; and `O=C(CSCc1ccc(Br)cc1)NC1CC1`, with 89.4%.
As to `CC(c1ccccc1)N(C)CC(=O)NC(=O)NCCC1=CCCCC1` (stereo not given), the “viability” value was 82%.
Then `COC(=O)c1ccc(NC(=O)COc2cccc(-n3cnnn3)c2)cc1`, with 94.6%; and `CCOC(=O)c1csc(N)c1-c1ccc([N+](=O)[O-])cc1`, with 84.2%.
Next, `CCOC(=O)C/C(C)=N\Nc1ccc([N+](=O)[O-])cc1[N+](=O)[O-]`: 105%; `CCOc1ccccc1NC(=O)CCS(=O)(=O)c1ccc(Br)cc1`: 91.6%; `CC(=O)N1CCN(c2nc(-c3ccco3)c3c(c2C#N)CC(C)(C)SC3)CC1`: 91.1%.
Then `CC1CCCN(Cc2c(O)ccc3c2O/C(=C\c2ccco2)C3=O)C1` (stereo not given), with 88.4%; and `COc1cccc(-c2nc(-c3cccs3)no2)c1`, with 84%.
Turning to `COc1ccc(C(C)=O)cc1CN1C(=O)NC2(CCCC2)C1=O`, the “viability” value was 113%.
Next, `O=C(O)C1Nc2c(Cl)cc(Cl)cc2C2C=CCC12` (stereo not given): 98.9%; `COc1ccc(C(=O)N/N=C/c2cccnc2)cc1`: 91.2%; `Cc1ncc(CO)c(/C=N/NC(=O)c2cc(O)c(O)c(O)c2)c1O`: 91.7%.
Then `CCOC(=O)c1nn(-c2ccc(Cl)cc2Cl)c(=N)c(C#N)c1C`, with 91.6%.
With `CSc1ncccc1C(=O)NCc1nnc2ccccn12`, the “viability” value is 85.7%.
Then `COC(=O)C1=C(C)NC(=O)NC1c1ccc2c(c1)OCO2` (stereo not given), with 86.2%; and `Cc1cc(C)n2nc(SC(C)C(=O)N3CCCC3)nc2n1` (stereo not given), with 89.7%.
Consider `O=C(COC(=O)c1ccccc1Br)Nc1nnc(-c2ccccc2)o1`, for which the “viability” value is 101%.
Next, `O=C(Nc1ccc(F)cc1F)c1noc2c1CCC2`: 95.5%; `CCOc1cccc(=O)c2c(C)n(C)c(C)c12`: 86.7%; `CCOC(=O)Cn1nc(-c2ccccc2)c2cnc3ccc(C)cc3c21`: 104%.
Then `COc1ccc(/C=C/C(=O)NC(=S)Nc2ccccn2)cc1`, with 99.5%.
Next, `C[C@@H]1CCCCO[C@H](CN(C)C(=O)c2ccccc2)[C@@H](C)CN([C@H](C)CO)C(=O)c2cc(NC(=O)NC3CCCCC3)ccc2O1`: 81.3%.
As to `COc1cccc(/C=N/n2c(-c3cc(C)[nH]n3)n[nH]c2=S)c1`, the “viability” value is 95%.
Then `CS(=O)(=O)N1CCCCC1CCN1CCCCC1` (stereo not given), with 96.8%; and `CCOC(=O)COn1c(=O)c(-c2ccc(Cl)cc2)[n+]([O-])c2ccccc21`, with 112%.
Then `CCOC(=O)c1cccc2c(=O)c(C(=O)c3ccc(Cl)cc3)c(C(=O)OC)[nH]c12`, with 97.6%.
`CNC(=O)C(=O)N/N=C/c1cccnc1`: the “viability” value was 81.3%.
Then `COc1cccc(CN2CCSCC2)c1`, with 91.3%.
Next, `CCNC(=S)Nc1cccc(S(=O)(=O)NC2=NCCC2)c1`: 101%.
Take `CC(=O)NCCn1c(SCC(=O)Nc2ccc(C)cc2)nc2ccccc2c1=O`: the “viability” value was 89.7%.
Then `CCC(NC(=O)Nc1ccc(O)cc1)(C(F)(F)F)C(F)(F)F`, with 96%.
With `CC(=O)N1CCN(c2ccc(NCc3ccc(F)cc3)cc2)CC1`, the “viability” value is 95.9%.
Turning to `O=C1/C(=C/c2ccco2)SC(=S)N1c1cccnc1`, the “viability” value was 100%.
Next, `O=S(=O)(O)c1cc(O)c2c(O)c(N=Nc3cc(Cl)ccc3O)c(S(=O)(=O)O)cc2c1`: 87.5%; `Cc1ccccc1OCCC(=O)Nc1ccccc1C(=O)NC1CC1`: 84.7%.
With `CC(=O)Nc1ccc(OCC(=O)N2CCc3ccccc3C2)cc1`, the “viability” value is 112%.
